# Measurements taken from PubChem BioAssay AID1159580 (chemical genetic matrix, 2015).
# Values joined by “and” are separate entries in the source; they are usually repeats but may differ in a detail not shown here. Equal entries are not always repeated. About 2,000 (36%) of roughly 5,500 compounds were called active. Roughly 18% stayed inconclusive and do not appear here. Some of the results follow. Unmarked numbers belong to inactive results. No stated cut-off is given here; in the data, active means normalized growth mostly below about 0.91 (no sharp cut-off); inconclusive means no clear call, values can overlap the other calls; inactive means mostly above about 0.92.
# Experiment: chemical genetic growth profiling, strain panel (AID 1159580);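 further: tested at 20 µM; growth read once vehicle control cultures reached saturation at 30 °C; 1 = growth at the plate median or of vehicle wells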
# Conditions: growth OD
structure (smiles),measurement,setting,value
N[C@@H](Cc1cc(I)c(Oc2cc(I)c(O)c(I)c2)c(I)c1)C(=O)O,normalized growth,"S. cerevisiae deletion strains, locus YAL013W, strain DEP1, stronger effect = lower value",1.05
same,normalized growth,"S. cerevisiae deletion strains, locus YBR021W, strain FUR4, stronger effect = lower value",1.07
same,normalized growth,"S. cerevisiae deletion strains, locus YBR229C, strain ROT2, stronger effect = lower value",1.02
same,normalized growth,"S. cerevisiae deletion strains, locus YCL029C, strain bik1, stronger effect = lower value",1.22 [resistant] (active)
same,normalized growth,"S. cerevisiae deletion strains, locus YDL035C, strain GPR1, stronger effect = lower value",1.04
same,normalized growth,"S. cerevisiae deletion strains, locus YDL074C, strain BRE1, stronger effect = lower value",1.04
same,normalized growth,"S. cerevisiae deletion strains, locus YDL101C, strain DUN1, stronger effect = lower value",1.04
same,normalized growth,"S. cerevisiae deletion strains, locus YDL134C, strain PPH21, stronger effect = lower value",1.03
same,normalized growth,"S. cerevisiae deletion strains, locus YDL185W, strain tfp1, stronger effect = lower value",1.03
same,normalized growth,"S. cerevisiae deletion strains, locus YDL192W, strain arf1, stronger effect = lower value",1.12 [resistant] (active)
same,normalized growth,"S. cerevisiae deletion strains, locus YDR101C, strain arx1, stronger effect = lower value",1.04
same,normalized growth,"S. cerevisiae deletion strains, locus YDR150W, strain NUM1, stronger effect = lower value",1.06
same,normalized growth,"S. cerevisiae deletion strains, locus YDR162C, strain NBP2, stronger effect = lower value",1.03
same,normalized growth,"S. cerevisiae deletion strains, locus YDR318W, strain mcm21, stronger effect = lower value",1
same,normalized growth,"S. cerevisiae deletion strains, locus YDR388W, stronger effect = lower value",1.09 [resistant] (active)
same,normalized growth,"S. cerevisiae deletion strains, locus YDR502C, strain sam2, stronger effect = lower value",1.05
same,normalized growth,"S. cerevisiae deletion strains, locus YEL061C, strain CIN8, stronger effect = lower value",1.05
same,normalized growth,"S. cerevisiae deletion strains, locus YER110C, stronger effect = lower value",1.1
same,normalized growth,"S. cerevisiae deletion strains, locus YER155C, strain BEM2, stronger effect = lower value",1.06
same,normalized growth,"S. cerevisiae deletion strains, locus YER167W, strain BCK2, stronger effect = lower value",1.01
same,normalized growth,"S. cerevisiae deletion strains, locus YGL078C, strain dbp3, stronger effect = lower value",1.01
same,normalized growth,"S. cerevisiae deletion strains, locus YGL086W, strain mad1, stronger effect = lower value",1
same,normalized growth,"S. cerevisiae deletion strains, locus YGL248W, strain PDE1, stronger effect = lower value",1.02
same,normalized growth,"S. cerevisiae deletion strains, locus YGR078C, strain PAC10, stronger effect = lower value",1.03
same,normalized growth,"S. cerevisiae deletion strains, locus YGR135W, strain pre9, stronger effect = lower value",1.04
same,normalized growth,"S. cerevisiae deletion strains, locus YGR229C, strain SMI1, stronger effect = lower value",1.03
same,normalized growth,"S. cerevisiae deletion strains, locus YGR252W, strain gcn5, stronger effect = lower value",1.17
same,normalized growth,"S. cerevisiae deletion strains, locus YHR030C, strain SLT2, stronger effect = lower value",1.02
same,normalized growth,"S. cerevisiae deletion strains, locus YHR079C, strain IRE1 (second series), stronger effect = lower value",1.27 [resistant] (active)
same,normalized growth,"S. cerevisiae deletion strains, locus YHR079C, strain IRE1, stronger effect = lower value",1.05
same,normalized growth,"S. cerevisiae deletion strains, locus YHR094C, strain hxt1, stronger effect = lower value",1.04
same,normalized growth,"S. cerevisiae deletion strains, locus YHR129C, strain ARP1, stronger effect = lower value",1.04
same,normalized growth,"S. cerevisiae deletion strains, locus YHR200W, strain rpn10, stronger effect = lower value",1.19 [resistant] (active)
same,normalized growth,"S. cerevisiae deletion strains, locus YIL066C, strain RNR3, stronger effect = lower value",1.01
same,normalized growth,"S. cerevisiae deletion strains, locus YIL073C, strain SPO22, stronger effect = lower value",1.07
same,normalized growth,"S. cerevisiae deletion strains, locus YIL125W, strain kgd1, stronger effect = lower value",1.04
same,normalized growth,"S. cerevisiae deletion strains, locus YIR030C, strain dcg1, stronger effect = lower value",1.13 [resistant] (active)
same,normalized growth,"S. cerevisiae deletion strains, locus YJL095W, strain BCK1, stronger effect = lower value",0.994 and 1.02
same,normalized growth,"S. cerevisiae deletion strains, locus YJL134W, strain LCB3, stronger effect = lower value",1.03
same,normalized growth,"S. cerevisiae deletion strains, locus YJL168C, strain set2, stronger effect = lower value",1.1 [resistant] (active)
same,normalized growth,"S. cerevisiae deletion strains, locus YJL187C, strain SWE1 (second series), stronger effect = lower value",1.02
same,normalized growth,"S. cerevisiae deletion strains, locus YJR043C, strain POL32, stronger effect = lower value",1.04
same,normalized growth,"S. cerevisiae deletion strains, locus YJR066W, strain TOR1, stronger effect = lower value",0.978
same,normalized growth,"S. cerevisiae deletion strains, locus YJR075W, strain HOC1, stronger effect = lower value",1.05
same,normalized growth,"S. cerevisiae deletion strains, locus YKL009W, strain mrt4, stronger effect = lower value",0.928
same,normalized growth,"S. cerevisiae deletion strains, locus YKL068W, stronger effect = lower value",0.963
same,normalized growth,"S. cerevisiae deletion strains, locus YKL085W, strain MDH1 (second series), stronger effect = lower value",0.995
same,normalized growth,"S. cerevisiae deletion strains, locus YKL085W, strain MDH1, stronger effect = lower value",0.995
same,normalized growth,"S. cerevisiae deletion strains, locus YKL190W, strain CNB1, stronger effect = lower value",1.04
same,normalized growth,"S. cerevisiae deletion strains, locus YKR001C, strain vps1, stronger effect = lower value",0.953
same,normalized growth,"S. cerevisiae deletion strains, locus YLR039C, strain RIC1, stronger effect = lower value",1.04
same,normalized growth,"S. cerevisiae deletion strains, locus YLR058C, strain SHM2, stronger effect = lower value",1.03
same,normalized growth,"S. cerevisiae deletion strains, locus YLR102C, strain apc9, stronger effect = lower value",1.09 [resistant] (active)
same,normalized growth,"S. cerevisiae deletion strains, locus YLR113W, strain HOG1, stronger effect = lower value",1.01
same,normalized growth,"S. cerevisiae deletion strains, locus YLR262C, strain YPT6, stronger effect = lower value",1.06
same,normalized growth,"S. cerevisiae deletion strains, locus YLR268W, strain sec22, stronger effect = lower value",1.05
same,normalized growth,"S. cerevisiae deletion strains, locus YLR330W, strain CHS5, stronger effect = lower value",1.13 [resistant] (active)
same,normalized growth,"S. cerevisiae deletion strains, locus YLR342W, strain FKS1 (second series), stronger effect = lower value",0.998
same,normalized growth,"S. cerevisiae deletion strains, locus YLR371W, strain rom2, stronger effect = lower value",1.2 [resistant] (active)
same,normalized growth,"S. cerevisiae deletion strains, locus YLR418C, strain cdc73, stronger effect = lower value",0.998
same,normalized growth,"S. cerevisiae deletion strains, locus YML016C, strain PPZ1, stronger effect = lower value",1.02
same,normalized growth,"S. cerevisiae deletion strains, locus YML032C, strain rad52, stronger effect = lower value",1.03
same,normalized growth,"S. cerevisiae deletion strains, locus YML124C, strain tub3, stronger effect = lower value",1.06
same,normalized growth,"S. cerevisiae deletion strains, locus YMR078C, strain ctf18, stronger effect = lower value",1.16 [resistant] (active)
same,normalized growth,"S. cerevisiae deletion strains, locus YMR223W, strain ubp8, stronger effect = lower value",1.25 [resistant] (active)
same,normalized growth,"S. cerevisiae deletion strains, locus YMR263W, strain SAP30, stronger effect = lower value",1.06
same,normalized growth,"S. cerevisiae deletion strains, locus YMR307W, strain GAS1, stronger effect = lower value",1.05
same,normalized growth,"S. cerevisiae deletion strains, locus YNL067W, strain RPL9B, stronger effect = lower value",1.02
same,normalized growth,"S. cerevisiae deletion strains, locus YNL128W, strain TEP1, stronger effect = lower value",1.05
same,normalized growth,"S. cerevisiae deletion strains, locus YNL153C, strain GIM3, stronger effect = lower value",1.02
same,normalized growth,"S. cerevisiae deletion strains, locus YNL183C, strain NPR1, stronger effect = lower value",0.945
same,normalized growth,"S. cerevisiae deletion strains, locus YNL233W, strain BNI4, stronger effect = lower value",1.03
same,normalized growth,"S. cerevisiae deletion strains, locus YNL250W, strain rad50, stronger effect = lower value",1.04
same,normalized growth,"S. cerevisiae deletion strains, locus YNL271C, strain bni1, stronger effect = lower value",1
same,normalized growth,"S. cerevisiae deletion strains, locus YNL298W, strain CLA4, stronger effect = lower value",1.03
same,normalized growth,"S. cerevisiae deletion strains, locus YNL307C, strain MCK1, stronger effect = lower value",0.851 (active)
same,normalized growth,"S. cerevisiae deletion strains, locus YNL322C, strain KRE1, stronger effect = lower value",1.05
same,normalized growth,"S. cerevisiae deletion strains, locus YNR052C, strain pop2, stronger effect = lower value",1.24 [resistant] (active)
same,normalized growth,"S. cerevisiae deletion strains, locus YOL006C, strain TOP1, stronger effect = lower value",1.02
same,normalized growth,"S. cerevisiae deletion strains, locus YOL012C, strain htz1",1.11
same,normalized growth,"S. cerevisiae deletion strains, locus YOL147C, strain pex11, stronger effect = lower value",1.08 [resistant] (active)
same,normalized growth,"S. cerevisiae deletion strains, locus YOR061W, strain CKA2, stronger effect = lower value",1.03
same,normalized growth,"S. cerevisiae deletion strains, locus YOR069W, strain VPS5, stronger effect = lower value",1.03
same,normalized growth,"S. cerevisiae deletion strains, locus YOR144C, strain elg1, stronger effect = lower value",1.2 [resistant] (active)
same,normalized growth,"S. cerevisiae deletion strains, locus YOR184W, strain ser1, stronger effect = lower value",1.01
same,normalized growth,"S. cerevisiae deletion strains, locus YOR231W, strain MKK1, stronger effect = lower value",1.02
same,normalized growth,"S. cerevisiae deletion strains, locus YOR316C, strain cot1, stronger effect = lower value",1.22 [resistant] (active)
same,normalized growth,"S. cerevisiae deletion strains, locus YPL055C, strain LGE1, stronger effect = lower value",1.03
same,normalized growth,"S. cerevisiae deletion strains, locus YPL241C, strain CIN2, stronger effect = lower value",1.05
same,normalized growth,"S. cerevisiae deletion strains, locus YPL256C, strain CLN2, stronger effect = lower value",1.06
same,normalized growth,"S. cerevisiae deletion strains, locus YPR119W, strain clb2, stronger effect = lower value",1.06
same,normalized growth,"S. cerevisiae deletion strains, locus YPR141C, strain kar3, stronger effect = lower value",1.23 [resistant] (active)
same,normalized growth,"S. cerevisiae deletion strains, locus YPR163C, strain tif3, stronger effect = lower value",1.14 [resistant] (active)
same,normalized growth,"S. cerevisiae deletion strains, locus YPR167C, strain met16, stronger effect = lower value",1.17 [resistant] (active)
same,normalized growth,"S. cerevisiae deletion strains, strain wtn01, stronger effect = lower value",1.02
same,normalized growth,"S. cerevisiae strains, strain wild type, stronger effect = lower value",1.04
